NALP1 inh: NALP1 inflammasome inhibitors in reconstituted yeast, colorimetric, S. cerevisiae, triplicate retest; S. cerevisiae NALP1/ASC/caspase-1 growth, X-gal OD620, 72 h; inhibition, % at 10 µM; 280,000 compounds, 0.61% hits; AID 2071, 2009; in the data active = inhibition mostly above about 24%, no sharp cut-off; inactive = mostly below about 32%
ZTA counter: counter-screen for EBNA-1 inhibitors: inhibitors of Epstein-Barr virus ZTA. P03206. ZTA-DNA binding, fluorescence polarization. inhibition, % at 11 µM. 320,000 compounds, 0.15% hits. AID 2234; in the data active = inhibition above about 33%
Target sequence (P03206 whole entry, looked up): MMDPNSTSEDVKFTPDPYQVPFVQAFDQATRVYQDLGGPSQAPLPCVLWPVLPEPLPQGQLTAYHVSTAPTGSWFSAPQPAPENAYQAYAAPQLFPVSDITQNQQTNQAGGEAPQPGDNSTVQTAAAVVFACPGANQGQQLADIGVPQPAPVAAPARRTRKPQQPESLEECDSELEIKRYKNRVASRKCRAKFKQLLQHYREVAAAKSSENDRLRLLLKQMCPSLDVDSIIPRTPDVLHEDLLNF
NLRP3 yeast inh: NALP3 inflammasome inhibitors in reconstituted yeast, primary screen, luminescence, uHTS; Yeast reconstituted NLRP3/ASC/caspase-1, beta-gal luminescence, 24 h; inhibition, % at 10 µM; 330,000 compounds, 0.39% hits; AID 2825, 2010;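 active = inhibition of 50% or more; inactive = inhibition below 50%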;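 also: plate controls were induced DMSO wells for no effect and uninduced yeast grown without galactose for full effect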
PolyA inh: polyadenylation inhibitors in yeast reporter cells, primary screen, luminescence, S. cerevisiae. S. cerevisiae SKY197-pL101 polyadenylation reporter, beta-gal luminescence; efflux-impaired pdr1/pdr3 knockout yeast; score 100 = 6 SD above DMSO. activity score, % at 12 µM. 300,000 compounds, 0.02% hits. AID 1875, 2009;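 active = lowest replicate activity score at least 50, where 100 means six control SD above control mean; inconclusive = lowest score under 50 but half or more replicates reach 50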;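 also: yeast exposed to compound for 9 h at 30 °C; higher score means more reporter readthrough which indicates perturbed polyadenylation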
EBNA-1 inhibitor: EBNA-1 DNA-binding inhibitors, primary screen, biochemical, fluorescence polarization; inhibition, % at 14.8 µM; 300,000 compounds, 0.34% hits; AID 1950, 2009; in the data active = inhibition above about 28%
dFosB activator: activators of delta FosB homodimer, primary screen, biochemical, fluorescence polarization, TAMRA-CDK5 oligo, single point | Protein FosB (Mus musculus), P13346 | purified delta FosB; percent of positive-control signal above neutral wells | activation, % at 25 µM | 340,000 compounds, 0.99% hits | AID 493131, 2011;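 active = mean activation above about 17%, with every replicate also reaching it, limit read from the data, passing the limit was not always enough; inconclusive = only one of the two conditions met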
Target sequence (P13346 whole entry, looked up): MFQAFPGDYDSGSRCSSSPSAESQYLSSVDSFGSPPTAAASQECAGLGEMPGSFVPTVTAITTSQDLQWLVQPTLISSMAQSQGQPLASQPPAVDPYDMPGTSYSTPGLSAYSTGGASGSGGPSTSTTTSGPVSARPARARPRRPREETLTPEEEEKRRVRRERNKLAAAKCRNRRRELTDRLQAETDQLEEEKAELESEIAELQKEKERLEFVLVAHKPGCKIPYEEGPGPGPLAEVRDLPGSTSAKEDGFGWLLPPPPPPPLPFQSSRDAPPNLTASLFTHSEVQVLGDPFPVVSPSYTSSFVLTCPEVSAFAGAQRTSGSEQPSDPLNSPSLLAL
EBNA-1 inh conf: EBNA-1 DNA-binding inhibitors, retest, confirmation, biochemical, fluorescence polarization, triplicate | 830 compounds, 35% hits | shares compounds with EBNA-1 inhibitor | inhibition, % at 14.8 µM | Recombinant EBNA-1 DBD, Cy5-DNA fluorescence polarization;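 active = mean inhibition across replicates above a set limit taken from the earlier primary screen, cut at about 28% in these data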;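 also: plate controls were EBNA-1 protein with DMSO for no effect and wells lacking EBNA-1 for full effect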
ZTA DNA inh trip: EBV Zta DNA binding inhibitors, counter-screen for EBNA-1 inhibitor project, biochemical, fluorescence polarization, triplicate; 830 tested, under 10 active; shares compounds with EBNA-1 inhibitor; inhibition, % at 11.1 µM; Zta-ZRE DNA binding, Cy5 fluorescence polarization; AID 2328, 2010;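 active = mean inhibition over triplicates above a set limit taken from the primary EBNA-1 screen, cut at about 37% in these data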;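 also: purified full length Zta protein with Cy5 labeled ZRE DNA probe; 0% = Zta with DMSO and 100% = wells lacking Zta protein; inhibitors lower polarization by freeing the labeled DNA probe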
ZTA inh confirm: EBV Zta binding to ZRE DNA, inhibitors, confirmation, biochemical, fluorescence polarization, triplicate | shares compounds with ZTA counter | inhibition, % at 11.1 µM | 320 compounds, 30% hits;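 active = mean inhibition across triplicate runs above the hit threshold derived for the original primary screen, cut at about 33% in these data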;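 also: 0% = Zta with DMSO and 100% = wells lacking Zta protein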
EBNA-1 counter: EBNA-1 DNA-binding inhibition, counter-screen for ZTA inhibitor project, biochemical, fluorescence polarization; AID 2362, 2010; shares compounds with ZTA counter; 320 tested, under 10 active; inhibition, % at 14.8 µM; call rule not given here
* = called active by the depositor; u = inconclusive; x = no result given. Shown are actives, neighbours in structure and some others; about 2.2% of the full set was active somewhere.

SMILES	NALP1 inh	ZTA counter	NLRP3 yeast inh	PolyA inh	EBNA-1 inhibitor	dFosB activator	ZTA inh confirm	EBNA-1 counter	others
CC1CC2(C)C(=CC1=O)CCC1C3CCC(C)(O)C3(C)CC3OC312 (stereo unspecified)	x	x	x	x	x	4.3	x	x
C[n+]1c2ccccc2nc2ccc(NCCO)cc21	30.1	59.8*	49.0	-7.0	21.7	-263.7	48.2*	26.9
CCOC(=O)C1(c2ccccc2)CCN(CCC(=O)Nc2cccc(Br)c2)CC1	x	x	24.5	x	x	17.8*	x	x
CC(CC(C)(C)N1CC1)=NNC(=O)Nc1cccc2ccccc12	x	x	x	x	x	3.8	x	x
COCCO[C@H]1CC[C@@]2(C)C(=CCC3C2CC[C@@]2(C)C3CC[C@]2(C)O)C1 (stereo partly specified)	x	x	41.2	x	x	-10.8	x	x
CN(C)C(=O)Oc1c(Cl)cc(Cl)c2cccnc12	-3.1	-13.6	-26.4	-8.4	2.7	-0.5	x	x
CCN1C[C@]2(C)CC[C@H](O)[C@]34C1[C@H](C[C@H]23)[C@@]1(O)C[C@H](OC)[C@H]2C[C@@H]4[C@@H]1C2O (stereo partly specified)	x	-9.5	7.9	x	-10.1	0.4	x	x
COC(=O)C1=C(c2cccc(C#N)c2)C[C@@H]2CC[C@H]1N2C(=O)N1CCC(C)CC1	x	-9.0	13.2	x	x	-3.7	x	x
O=C(NP(=O)(N1CC1)N1CC1)c1cc(I)ccc1I	x	x	x	x	x	-0.7	x	x
Cc1nc2c(=O)n(C)c(=O)nc-2n(C)n1	-11.9	46.3*	25.5	9.8	-3.5	-6.1	71.2*	-6.9
Cn1c(O)c(/C=N/N2CCCCC2)c(=O)[nH]c1=O	30.2	37.2*	7.3	13.0	2.3	-0.7	1.0	4.4
CN1C(=O)/C(=C/C=C/c2ccco2)C(=O)NC1=S	x	34.4*	7.0	u	0.6	15.2	69.1*	9.8
O=C(O)CC1OCC=C2CN3CCC45C6=CC(=O)C(=O)C([N+](=O)[O-])=C6NC4C1C2CC35 (stereo unspecified)	-2.3	41.4*	x	-9.4	-18.8	-2.3	67.5*	-1.7
C=CCC1(Cc2ccsc2)C(=O)NC(=O)NC1=O	x	x	x	x	x	-4.9	x	x
N=Cc1c(O)n(-c2ccc(C34CC5CC(CC(C5)C3)C4)cc2)c(=O)[nH]c1=O	25.8	21.2	1.8	2.4	28.7*	45.9*	x	x
CC(O)C1C=CC=CC(=O)OC2CC3OC4C5OC5(C)C(O)CC4(COC(=O)C(O)C(C)CCO1)C2(C)C31CO1 (stereo unspecified)	x	x	x	x	x	-0.1	x	x
OCCNc1c2c(nc3ccccc13)CCCC2	6.9	17.9	8.8	5.5	-8.8	-6.9	x	x
c1ccc(OCC2CO2)cc1 (stereo unspecified)	x	-2.8	3.7	x	x	-1.6	x	x
O=c1[nH]c(=O)n(CCc2ccccc2)c(O)c1C=NCc1ccc2c(c1)OCO2	2.6	-4.5	14.3	-29.4	31.1*	-8.1	x	x	EBNA-1 inh conf=45.8*;ZTA DNA inh trip=-6.5
COc1ccc(-c2csc(NC(=O)COC(=O)Cc3ccccc3)n2)cc1OC	37.7	15.0	19.7	17.2	30.5*	x	x	x	EBNA-1 inh conf=34.0*;ZTA DNA inh trip=-0.2
COC(=O)C1=C(C(=O)OC)SC2(S1)C(C(=O)OC)=C(C(=O)OC)Sc1c2ssc1=O	x	x	x	x	x	-11.8	x	x
O=C(O)CC1OCC=C2CN3CCC45c6ccccc6NC4C1C2CC35 (stereo unspecified)	7.2	-11.9	8.7	8.8	-0.1	9.8	x	x
CC1CCC/C=C/C2CC(O)CC2C(O)/C=C/C(=O)O1 (stereo unspecified)	40.0*	-16.7	3.3	-9.2	4.9	8.9	x	x
O=C1NC(=O)N(Cc2ccco2)C(=O)/C1=C/C=C/c1ccco1	x	35.3*	10.4	-17.8	11.6	-14.3	30.7	7.3
CCN(CC)c1ccc(N=Cc2c(O)n(-c3cc(OC)ccc3OC)c(=O)[nH]c2=O)cc1	-9.2	34.4*	18.9	-0.1	-16.6	-0.2	-5.5	-5.7
SMILES	NALP1 inh	ZTA counter	NLRP3 yeast inh	PolyA inh	EBNA-1 inhibitor	dFosB activator	ZTA inh confirm	EBNA-1 counter	others
COc1ccc(Cc2nccc3cc(OC)c(OC)cc23)cc1OC	12.2	-1.7	23.3	16.6	2.5	-5.3	x	x
CC(CC(C#N)(c1ccccc1)c1ccccc1)N1CCOCC1 (stereo unspecified)	x	x	x	x	x	-3.8	x	x
O=C(NN=Cc1ccc(N(CCCl)CCCl)cc1)c1cccnc1	x	x	x	x	x	-2.2	x	x
O=c1[nH]c(=O)n(-c2ccc(Br)cc2)c(O)c1C=NC(CO)(CO)CO	x	3.5	7.5	4.3	4.8	x	x	x
CCN(CC)c1ccc(N=Cc2c(O)n(Cc3ccco3)c(=O)[nH]c2=O)cc1	11.4	36.6*	22.7	-5.2	-6.7	-12.8	3.9	-9.9
COc1cc2c(ccc3c4cc(OC)c(OC)cc4c[n+](C)c23)cc1O	x	x	x	x	x	32.9*	x	x
CN(C)c1ccc(/C=C/[N+](=O)[O-])cc1	79.5*	-6.0	11.0	-13.2	4.4	6.4	x	x
CCOC(=O)c1c(NS(=O)(=O)c2ccccc2)n(CCCOC)c2nc3ccccc3nc12	14.1	55.6*	10.1	0.0	6.7	-5.2	-3.7	-10.5
CCC1CN1P(=O)(c1ccccc1)N1CC1CC (stereo unspecified)	x	x	x	x	x	-11.0	x	x
NC(=O)c1ccc(N=Cc2c(O)n(Cc3ccco3)c(=O)[nH]c2=O)cc1	x	5.0	-6.3	-14.7	-5.1	-19.8	x	x
c1ccc(-c2[nH]c[n+](CC3CO3)c2-c2ccccc2)cc1 (stereo unspecified)	37.0	40.4*	4.8	x	11.5	x	x	x
COCCCn1c(N)c(C(=O)OCCOC)c2nc3ccccc3nc21	12.4	13.3	14.6	11.2	9.4	-0.6	x	x
CN(C)C(=O)Oc1noc2cc(Cl)ccc12	11.9	8.8	10.5	-0.1	34.0*	1.6	x	x	EBNA-1 inh conf=-7.7;ZTA DNA inh trip=-5.2
CCc1ccc(N2C(=O)NC(=O)/C(=C\c3cc(C)n(-c4cc(C(=O)O)cc(C(=O)O)c4)c3C)C2=O)cc1	12.0	36.6*	16.3	-9.7	-7.3	-7.7	27.8	-7.6

From PubChem
